# Hit rate of the full screen: of about 310,000 compounds, about 14,000 (4.5%) showed an effect of 50% or more. The effect is printed as a negative number. What follows is part of a selection rich in strong results, with near analogues and random picks from the rest.
# Molecular target: human ether-à-go-go-related gene (hERG) potassium channel (human, UniProt Q12809)
# Assay: primary screen, population patch clamp on CHO cells stably expressing hERG; higher = less effect of the substance
# 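Further: peak tail current of the secondary pulse compared with the same well before compound.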
# Chain of human ether-à-go-go-related gene (hERG) potassium channel (Q12809 whole entry, looked up): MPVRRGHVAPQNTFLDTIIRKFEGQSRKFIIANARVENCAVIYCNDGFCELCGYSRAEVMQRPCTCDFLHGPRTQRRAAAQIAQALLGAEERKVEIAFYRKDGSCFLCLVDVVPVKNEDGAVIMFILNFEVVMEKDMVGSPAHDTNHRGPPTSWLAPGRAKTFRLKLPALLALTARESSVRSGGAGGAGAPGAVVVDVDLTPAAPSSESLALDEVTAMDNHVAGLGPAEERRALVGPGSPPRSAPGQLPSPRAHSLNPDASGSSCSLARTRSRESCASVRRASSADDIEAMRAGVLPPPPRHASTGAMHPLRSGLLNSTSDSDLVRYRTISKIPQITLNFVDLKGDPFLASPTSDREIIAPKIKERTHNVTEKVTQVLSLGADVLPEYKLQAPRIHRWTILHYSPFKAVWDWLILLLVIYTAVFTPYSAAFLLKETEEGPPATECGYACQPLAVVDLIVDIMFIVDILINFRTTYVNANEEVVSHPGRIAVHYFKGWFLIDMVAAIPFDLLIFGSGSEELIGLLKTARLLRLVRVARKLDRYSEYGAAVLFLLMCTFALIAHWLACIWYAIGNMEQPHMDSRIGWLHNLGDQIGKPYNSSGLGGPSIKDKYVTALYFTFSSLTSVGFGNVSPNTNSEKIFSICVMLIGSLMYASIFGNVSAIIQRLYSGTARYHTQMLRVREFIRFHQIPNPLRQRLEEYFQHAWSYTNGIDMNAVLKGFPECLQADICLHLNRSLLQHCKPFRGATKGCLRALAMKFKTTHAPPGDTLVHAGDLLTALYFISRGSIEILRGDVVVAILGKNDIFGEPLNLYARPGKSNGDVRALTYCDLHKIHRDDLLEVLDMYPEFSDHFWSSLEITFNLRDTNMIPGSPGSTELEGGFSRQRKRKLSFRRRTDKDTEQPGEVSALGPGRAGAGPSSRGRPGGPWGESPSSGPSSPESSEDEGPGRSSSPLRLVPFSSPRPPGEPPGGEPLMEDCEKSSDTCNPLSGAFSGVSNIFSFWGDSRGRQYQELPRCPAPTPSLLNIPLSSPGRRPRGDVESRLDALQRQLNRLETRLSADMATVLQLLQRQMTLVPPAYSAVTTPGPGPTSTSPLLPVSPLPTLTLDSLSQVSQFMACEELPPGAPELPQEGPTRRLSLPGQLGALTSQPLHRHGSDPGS
row,SMILES,"hERG current change (%, negative = inhibition) at 10uM [%]"
1,COC(=O)c1sccc1NC(=O)CC1NCCNC1=O (stereo not drawn),0.0435
2,CCOC(=O)C(NC(=O)c1cccnc1)(Nc1cccc(C)n1)C(F)(F)F (stereo not drawn),1.24
3,Cc1cccn2c(=O)c3cc(C(=O)NC4CCCC4)sc3nc12,-22.8
4,O=C(OCc1cncs1)c1ccccc1Cl,6.6
5,COC(=O)C1C2CCC(C2)C1C(=O)OCC(=O)c1ccc(C)cc1 (stereo not drawn),-19.5
6,COc1ccc(C(=O)C[n+]2ccccc2C)cc1.[Br-],13.3
7,CC(C)c1ccc(-c2c(C#N)c(N)nc(SCC(=O)N3CCCCCC3)c2C#N)cc1,8.56
8,CCCCC(CCC(=O)Nc1ccccc1C(=O)OCC)C(=O)O (stereo not drawn),-3.09
9,OCC1(CCOc2ccccc2)CCN(Cc2ccccc2C(F)(F)F)CC1,-34.2
10,O=C(CN(c1ccccc1)S(=O)(=O)c1ccccc1[N+](=O)[O-])Nc1cccnc1,-21.1
11,COc1ccc(CCN(C)C2CC(=O)N(c3ccccc3)C2=O)cc1OC (stereo not drawn),-5.77
12,O=C(N/C(=C\c1ccco1)C(=O)N1CCOCC1)c1ccc([N+](=O)[O-])cc1,-70.8
13,COCCCNCC(=O)Nc1ccc(OC(F)(F)F)cc1.Cl,-30
14,CC(CNC(=O)c1cccs1)c1ccc([N+](=O)[O-])cc1 (stereo not drawn),4.3
15,CN(C)c1ccc(/C=C(\NC(=O)c2ccccc2)C(=O)NCCCN2CCOCC2)cc1,-10.4
16,Cc1ccc(OCC(=O)NNC(=O)c2ccc(-n3cncn3)c([N+](=O)[O-])c2)cc1,-2.51
17,COc1ccc(NC(=O)CN(C)CC(=O)Nc2sc3c(c2C#N)CCC3)cc1,0.0459
18,COc1ccc(C2c3ccc(O)cc3Oc3ncn(Cc4ccco4)c(=N)c32)cc1OC (stereo not drawn),-74.4
19,CCC1=Nc2cc(C(=O)NCc3ccco3)ccc2Sc2ccc(C)cc21,-0.612
20,C=CCn1c(SCC(=O)N(CC)C2CCS(=O)(=O)C2)nc2ccccc2c1=O (stereo not drawn),-79.2
21,O=C(NCC1(N2CCOCC2)CCCCC1)c1ccc(Cl)c(S(=O)(=O)NCc2ccco2)c1,-52.1
22,O=C(O)C(=O)O.O=[N+]([O-])c1ccc(Oc2ccc(C(F)(F)F)cn2)cc1,-53.9
23,Cc1ccc(C)c(NC(=O)c2ccc3nccnc3c2)c1,2.6

row,SMILES,"hERG current change (%, negative = inhibition) at 10uM [%]"
1,CCOC(=O)C1CCCN(C(=O)/C=C/c2ccc([N+](=O)[O-])cc2)C1 (stereo not drawn),-64.8
2,CCCn1c(NCc2cccc(OC)c2OC)nc2ccccc21,-13.9
3,OCc1nc2ccccc2n1CC(O)COc1ccccc1 (stereo not drawn),6.25
4,Cc1ccc(C(=O)NNC(=O)C2CCN(c3nc(C)cc(C)n3)CC2)cc1,4.83
5,Cc1cc(Cl)ccc1OCC(=O)OCC(=O)NC1CCS(=O)(=O)C1 (stereo not drawn),-12.2
6,COc1cccc(C(O)Cc2nc3ccccc3n2C)c1OC (stereo not drawn),23.7
7,CCN1CCN(CC(=O)Nc2sc3c(c2C#N)CCC3)CC1,-18.1
8,Cc1ccc(-c2nnc(SCc3ccc(C#N)cc3)n2Cc2ccco2)cc1,-20.6
9,COc1ccc2c(Cl)c(C(=O)NN)sc2c1,7.88
10,Cn1c(CN2CCN(c3ccccc3NS(C)(=O)=O)CC2)nc2ccccc21,-61.5
11,O=C(CNc1ccc(Br)cc1)NNC1=NCCC1,1.72
12,CCc1ccc(NC(=O)N(Cc2cccnc2)Cc2ccco2)cc1,-53.1
13,COc1ccc(C(=O)NC2CCN(CC(=O)NCc3cccc(OC)c3)CC2)cc1,-19.9
14,Br.CCCCCCCC1CC(CSC(=N)N)OC1=O (stereo not drawn),-44.2
15,CCN(CC)CCn1c2c(c(SCC(=O)Nc3cccc4ccccc34)nc1=O)CCCC2,-63.8
16,COc1ccccc1OCC(=O)N1CCC2(CC1)CC(=O)c1ccccc1O2,-40.2
17,COc1ccc(NC(=O)c2coc3ccccc23)cc1OC,6.21
18,CCCOc1ccccc1-n1sc2c(c1=S)-c1cc(OC)cc3c1N(C(=O)C3=O)C2(C)C,18.5
19,Cc1cc(C(=O)c2ccc3ccccc3c2)c(C)o1,2.09
20,COc1ccccc1NC(=O)c1sc2nc(Cc3ccccc3)cc(C(F)(F)F)c2c1N,-7.85
21,CCN(Cc1ccccc1)CC(O)COc1ccccc1.Cl (stereo not drawn),-25.7
22,CSc1ccc(/C=C(\C#N)C(=O)NC2CCCCC2C)cc1 (stereo not drawn),-21.7

# Source: article PMC4336329 (PLoS ONE, 2015)
